Source: the supplement of paper PMC3545927
The list shows a part of the results. No count for the full screen is at hand.

Molecular target: furin, P09958
Test: furin cleavage Z-score vs untreated control; higher = more cleavage, active = 3.5 or more, inactive = 1 or less, 8 variable residues between constant flanks
In short: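 Abundance of DNA freed from bead-bound 8-mer peptide–cDNA fusions by purified furin was measured as sequencing read counts after PCR adapter tagging. Cutting ran 7.5, 15 or 30 min in 0.01 ml of 50 mM HEPES pH 7.5 with CaCl2 and NaCl at 1:10 enzyme:substrate. The cleavage Z-score expresses these log counts against furin-free reactions after lowess adjustment and median absolute deviation scaling.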

Sequence of furin, P09958 (P09958 whole entry): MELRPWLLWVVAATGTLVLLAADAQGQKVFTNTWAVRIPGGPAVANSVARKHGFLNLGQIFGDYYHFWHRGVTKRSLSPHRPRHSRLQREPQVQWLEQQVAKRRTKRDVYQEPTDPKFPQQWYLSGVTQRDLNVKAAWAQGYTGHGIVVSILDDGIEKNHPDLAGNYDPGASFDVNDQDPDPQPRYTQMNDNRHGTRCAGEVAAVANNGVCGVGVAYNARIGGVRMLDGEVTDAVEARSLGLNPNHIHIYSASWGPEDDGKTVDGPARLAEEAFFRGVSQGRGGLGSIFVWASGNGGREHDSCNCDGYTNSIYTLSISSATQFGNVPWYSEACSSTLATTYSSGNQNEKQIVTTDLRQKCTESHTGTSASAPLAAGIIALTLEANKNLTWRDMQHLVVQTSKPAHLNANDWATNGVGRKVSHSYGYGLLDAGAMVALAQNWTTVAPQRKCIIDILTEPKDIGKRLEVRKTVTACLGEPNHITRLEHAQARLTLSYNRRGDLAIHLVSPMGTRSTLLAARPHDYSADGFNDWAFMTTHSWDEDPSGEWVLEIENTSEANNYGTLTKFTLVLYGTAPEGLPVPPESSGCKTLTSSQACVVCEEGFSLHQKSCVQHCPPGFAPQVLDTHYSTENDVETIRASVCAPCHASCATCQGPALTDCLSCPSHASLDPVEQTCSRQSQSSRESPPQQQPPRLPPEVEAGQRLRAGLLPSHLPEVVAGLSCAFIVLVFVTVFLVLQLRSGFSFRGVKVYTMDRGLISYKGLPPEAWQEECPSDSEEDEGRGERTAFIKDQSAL

CAAPAVQTNWAGNASASA [HC1034]
furin cleavage Z-score (7.5 min): 0.577 (inactive)
furin cleavage Z-score (15 min): -0.967 (inactive)
furin cleavage Z-score (30 min): -0.703 (inactive)

CASFSIFLLAAGNASASA [HC247]
furin cleavage Z-score (7.5 min): 0.168 (inactive)
furin cleavage Z-score (15 min): -0.433 (inactive)
furin cleavage Z-score (30 min): -0.472 (inactive)

CARLSRDSLQAGNASASA [FS-2998]
furin cleavage Z-score (7.5 min): -0.269 (inactive)
furin cleavage Z-score (15 min): -1.05 (inactive)
furin cleavage Z-score (30 min): 1.09

CARKLRGETVAGNASASA [FS-2969]
furin cleavage Z-score (7.5 min): -1.81 (inactive)
furin cleavage Z-score (15 min): -0.954 (inactive)
furin cleavage Z-score (30 min): -0.18 (inactive)

CARKLRSLEQAGNASASA [FS-3193]
furin cleavage Z-score (7.5 min): 8.09 (active)
furin cleavage Z-score (15 min): 8.14 (active)
furin cleavage Z-score (30 min): 8.28 (active)

CARALRSATQAGNASASA [FS-3182]
furin cleavage Z-score (7.5 min): -0.644 (inactive)
furin cleavage Z-score (15 min): -0.755 (inactive)
furin cleavage Z-score (30 min): 1.8

CARDRRRLEQAGNASASA [FS-2483]
furin cleavage Z-score (7.5 min): -1.86 (inactive)
furin cleavage Z-score (15 min): 0.963 (inactive)
furin cleavage Z-score (30 min): -0.511 (inactive)

CARKLRDVLQAGNASASA [FS-2215]
furin cleavage Z-score (7.5 min): 2.04
furin cleavage Z-score (15 min): 4.73 (active)
furin cleavage Z-score (30 min): 4.95 (active)

CASNPCSAHLAGNASASA [HC2501]
furin cleavage Z-score (7.5 min): 0.199 (inactive)
furin cleavage Z-score (15 min): 0.64 (inactive)
furin cleavage Z-score (30 min): 0.644 (inactive)

CASLERHLRSAGNASASA [FS-1413]
furin cleavage Z-score (7.5 min): 3.94 (active)
furin cleavage Z-score (15 min): 4.91 (active)
furin cleavage Z-score (30 min): 3.46

CAIRFRHLRSAGNASASA [FS-1536]
furin cleavage Z-score (7.5 min): 2.94
furin cleavage Z-score (15 min): 3.49
furin cleavage Z-score (30 min): 3.84 (active)

CAGDNRHLRSAGNASASA [FS-779]
furin cleavage Z-score (7.5 min): 0.602 (inactive)
furin cleavage Z-score (15 min): 0.112 (inactive)
furin cleavage Z-score (30 min): -0.651 (inactive)

CAYRARQRRAAGNASASA [FS-1295]
furin cleavage Z-score (7.5 min): 6.02 (active)
furin cleavage Z-score (15 min): 5.59 (active)
furin cleavage Z-score (30 min): 4.76 (active)

CANTARQRRAAGNASASA [FS-1548]
furin cleavage Z-score (7.5 min): 10.2 (active)
furin cleavage Z-score (15 min): 11.6 (active)
furin cleavage Z-score (30 min): 8.92 (active)

CAYRARLSRGAGNASASA [FS-636]
furin cleavage Z-score (7.5 min): 0.776 (inactive)
furin cleavage Z-score (15 min): 2.55
furin cleavage Z-score (30 min): 2.96

CATTPCSGYWAGNASASA [HC1909]
furin cleavage Z-score (7.5 min): 0.299 (inactive)
furin cleavage Z-score (15 min): 1.62
furin cleavage Z-score (30 min): -0.123 (inactive)

CAAIKWEYVVAGNASASA [HC517]
furin cleavage Z-score (7.5 min): -0.197 (inactive)
furin cleavage Z-score (15 min): -3.37 (inactive)
furin cleavage Z-score (30 min): -0.457 (inactive)

CAVSFRVGLHAGNASASA [HC1233]
furin cleavage Z-score (7.5 min): -0.575 (inactive)
furin cleavage Z-score (15 min): 0.122 (inactive)
furin cleavage Z-score (30 min): 1

CAVVHRFARHAGNASASA [FS-107]
furin cleavage Z-score (7.5 min): 10.1 (active)
furin cleavage Z-score (15 min): 9.64 (active)
furin cleavage Z-score (30 min): 8.96 (active)

CAVVTSTWVLAGNASASA [HC988]
furin cleavage Z-score (7.5 min): -0.433 (inactive)
furin cleavage Z-score (15 min): -1.05 (inactive)
furin cleavage Z-score (30 min): -0.901 (inactive)

CAVGGVLAALAGNASASA [HC992]
furin cleavage Z-score (7.5 min): -0.486 (inactive)
furin cleavage Z-score (15 min): -0.617 (inactive)
furin cleavage Z-score (30 min): -1.61 (inactive)

CAEVVTSTWHAGNASASA [HC2255]
furin cleavage Z-score (7.5 min): 1.36
furin cleavage Z-score (15 min): -3.35 (inactive)
furin cleavage Z-score (30 min): 0.0251 (inactive)

CAVMHRVARHAGNASASA [FS-1431]
furin cleavage Z-score (7.5 min): 10.4 (active)
furin cleavage Z-score (15 min): 9.27 (active)
furin cleavage Z-score (30 min): 9.21 (active)

CAVGQRQARHAGNASASA [FS-965]
furin cleavage Z-score (7.5 min): 4.69 (active)
furin cleavage Z-score (15 min): 5.78 (active)
furin cleavage Z-score (30 min): 5.69 (active)

CAVTGGSAGHAGNASASA [HC354]
furin cleavage Z-score (7.5 min): 0.0621 (inactive)
furin cleavage Z-score (15 min): -1.5 (inactive)
furin cleavage Z-score (30 min): -0.849 (inactive)

CADVSRNARHAGNASASA [FS-1625]
furin cleavage Z-score (7.5 min): 3.37
furin cleavage Z-score (15 min): 3.82 (active)
furin cleavage Z-score (30 min): 3.7 (active)

CAVVHCSMSYAGNASASA [HC2035]
furin cleavage Z-score (7.5 min): -0.95 (inactive)
furin cleavage Z-score (15 min): -0.538 (inactive)
furin cleavage Z-score (30 min): -0.331 (inactive)

CAVGQLFTFSAGNASASA [HC304]
furin cleavage Z-score (7.5 min): 0.324 (inactive)
furin cleavage Z-score (15 min): -1.01 (inactive)
furin cleavage Z-score (30 min): -1.31 (inactive)
